Shown are actives, neighbours in structure and some others; about 19% of the full set was active somewhere.
Pf growth 48h – Primary qHTS for delayed death inhibitors of the malarial parasite plastid, 48 hour incubation | P. falciparum luciferase growth in erythrocytes, 48 h | Potency, µM (titrated, usually from 28.7 µM), usual class: inhibitors | 310,000 compounds, 5.9% hits | AID 504832, 2011
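Growth was read as firefly luciferase luminescence after a 48 h, 37 C, 5% CO2 exposure of compounds to reporter-bearing P. falciparum cultures (0.1% parasitemia, 2% hematocrit final) in Albumax-supplemented RPMI 1640.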
Shiga toxin inh – A qHTS for Small Molecule Inhibitors of Shiga Toxin; 290,000 compounds, 9.2% hits; inhibition, % at 38.7 µM; AID 2315, 2010; Vero cells, Shiga toxin protein synthesis inhibition reporter; in the data active means inhibition mostly above about 28%, no sharp cut-off; inactive means mostly below about 43%
MARV entry inh – qHTS for inhibitors of binding or entry into cells for Marburg Virus; Marburg virus pseudotyped entry inhibition, cell reporter; Potency, µM (doses to about 37.8 µM), most hits filed as inhibitors; 300,000 compounds, 1.8% hits; calls by dose curve; tested in HEK293 cells
Pf growth 96h – Primary qHTS for delayed death inhibitors of the malarial parasite plastid, 96 hour incubation | P. falciparum luciferase reporter growth, 96 h | Potency, µM (series often up to 28.7 µM), most hits filed as inhibitors | AID 504834, 2011 | 320,000 compounds, 6.9% hits
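Delayed-death screen, second-generation endpoint: infected erythrocytes, 2% hematocrit, 0.05% parasitemia final; 96 hours at 37 C, 5% CO2; luciferase detection reagent; luminescence decrease equals reduced growth.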
Lassa entry inh – qHTS for Inhibitors of binding or entry into cells for Lassa Virus; Potency, µM (series often up to 37.9 µM), usual class: inhibitors; 300,000 compounds, 1.2% hits; AID 540256, 2011; Lassa virus pseudotype entry inhibition, cell reporter; calls by dose curve; tested in HEK293 cells; further: nearly all actives have a fitted effect of over 50% in size
CHX counter – Cycloheximide Counterscreen for Small Molecule Inhibitors of Shiga Toxin; 300,000 compounds, 12% hits; max response, %; cell reporter, cycloheximide protein synthesis inhibition counterscreen; AID 2314, 2010; in the data active means max response mostly above about 13%, no sharp cut-off; inactive means mostly below about 14%; further: read at 38.3 µM for the half of the compounds with a filed dose
Large screens that a line does not name were inactive. Unless noted, the call rests on the fitted dose curve; in most records, active means well fitted inhibition curve with a large enough effect; inconclusive means small, poorly fitted or top-dose-only effect, or another doubt; inactive means no such curve, though single readings can be large or run the other way.

COCC1CCCCN1C(=O)C1CCN(c2nc(-c3ccccc3)nc3c2CCC3)CC1 (stereo not drawn)	Pf growth 48h 9.3µM (no result: MARV entry inh, Lassa entry inh)
COc1cc(C(CCN2CCCC2)c2c(OC)cc(OC)c3ccc(=O)oc23)cc(OC)c1OC (stereo not drawn)	Pf growth 48h inconclusive, Pf growth 96h 10µM (no result: MARV entry inh, Lassa entry inh)
O=C(c1cccc(F)c1)N(Cc1nc2ccccc2c(=O)[nH]1)C1CCCC1	Pf growth 48h 6.6µM, Pf growth 96h inconclusive (no result: MARV entry inh, Lassa entry inh)
O=C(c1cccc(F)c1)N1CCN(C2CCCCC2)CC1	none (no result: Pf growth 48h)
COc1ccc2c(c1)CCc1c(C(=O)NCCCn3ccnc3)noc1-2	Pf growth 48h inconclusive
CCOc1ccc(NC(=O)CSc2ncc3c(n2)-c2cc(Cl)ccc2N(C)S3(=O)=O)cc1	none (no result: Pf growth 48h, Shiga toxin inh, MARV entry inh, Pf growth 96h, CHX counter)
Cc1sc2ccccc2[n+]1CC(=O)c1ccccc1	none (no result: Shiga toxin inh, MARV entry inh, Lassa entry inh)
CN(C)c1ccc(C=C2SC(=S)NC2=O)cc1	MARV entry inh inconclusive (no result: Pf growth 48h, Shiga toxin inh, Pf growth 96h, CHX counter)
Cc1cccn2c(=O)c3cc(C(=O)NCCN4CCOCC4)c(=N)n(CCc4ccccc4)c3nc12	Pf growth 48h 0.47µM, MARV entry inh inconclusive
COCCOC(=O)/C(=C\c1cc(C(C)(C)C)c(O)c(C(C)(C)C)c1)C(C)=O	Pf growth 96h inconclusive (no result: MARV entry inh, Lassa entry inh)
O=C(CCNc1ccccc1)c1ccc2c(c1)OCO2	Shiga toxin inh 71.5, Lassa entry inh inconclusive, CHX counter 62.9
NC(=O)c1ccc(NC(=O)COc2cccc3ccccc23)cc1	none (no result: MARV entry inh, Lassa entry inh)
COc1ccc(S(=O)(=O)N2CCc3ccccc32)cc1C(=O)O	none (no result: Shiga toxin inh, MARV entry inh, Lassa entry inh)
O=C(Cn1c(C(F)(F)F)nc2ccccc21)Oc1cccc(C(F)(F)F)c1	none
Cc1ccc(N(Cc2cccs2)C(=O)COc2cccc(C)c2)cc1	MARV entry inh inconclusive (no result: Pf growth 48h, Shiga toxin inh, Pf growth 96h, CHX counter)
O=C(Nc1ccccc1F)c1ccn[nH]1	Shiga toxin inh 47, CHX counter 22
CCOC(=O)C1CCCN(C(=O)C2CCN(S(=O)(=O)c3c(C)noc3/C=C/c3ccccc3F)CC2)C1 (stereo not drawn)	Pf growth 48h inconclusive (no result: MARV entry inh)
O=C(NCc1ccncc1)C1CCCN1S(=O)(=O)c1ccc(Cl)cc1 (stereo not drawn)	none
COc1ccc(S(=O)(=O)N2CCc3ccccc32)cc1C(=O)Nc1cccnc1	Pf growth 48h inconclusive, Pf growth 96h 2.9µM
O=[N+]([O-])c1ccc(Nc2nc(NCCO)nc(N3CCCC3)n2)cc1	Pf growth 48h inconclusive, MARV entry inh inconclusive
O=C(Nc1cccc(S(=O)(=O)c2cccc(NC(=O)c3ccco3)c2)c1)c1ccco1	Pf growth 48h 13µM, Shiga toxin inh 28, MARV entry inh inconclusive, Pf growth 96h 12µM, Lassa entry inh inconclusive, CHX counter 20
Cc1ccc(S(=O)(=O)N(CC(=O)Nc2cccc(C(F)(F)F)c2)C(=O)N2CCN(C)CC2)cc1	none (no result: Shiga toxin inh, CHX counter)
CC1CCN(CC(=O)N2CCc3ccccc32)CC1	CHX counter 17 (no result: MARV entry inh, Lassa entry inh)
CS(=O)(=O)N(CC(=O)NC1CCCC1)c1ccc(Oc2ccccc2)cc1	none (no result: MARV entry inh, Lassa entry inh)
CC1CCN(c2c(NCc3ccc(C(=O)N(C)C4CCCCC4)cc3)c(=O)c2=O)CC1	Pf growth 48h 8.28µM (no result: MARV entry inh, Lassa entry inh)
OC[C@H](O)[C@H](O)[C@@H](O)[C@@H](O)[C@@H]1SC(c2ccccc2)=NN1c1ccccc1	Pf growth 48h 13µM, MARV entry inh inconclusive, Pf growth 96h inconclusive
CC12CCC(C(=O)N(CCCN3CCN(Cc4ccccc4)CC3)C1=O)C2(C)C (stereo not drawn)	MARV entry inh inconclusive
C/C(=N/NC(=O)COc1ccc(C(C)(C)C)cc1)c1ccc(N2CCOCC2)cc1	Lassa entry inh 0.56µM (no result: Pf growth 48h, Shiga toxin inh, Pf growth 96h, CHX counter)
O=C(NN1C(=O)c2ccccc2C1=O)C1C2CCCCC21 (stereo not drawn)	MARV entry inh inconclusive, Lassa entry inh inconclusive, CHX counter 11
Cc1nc2cc(NC(=O)N3CCC(c4ccccc4)C3)ccc2n1C (stereo not drawn)	Shiga toxin inh 98.7, CHX counter 27.4 (no result: Pf growth 96h)
Cc1nn(CCCC(=O)N2CCc3ccccc3C2)c(=O)c2cc3sccc3n12	Pf growth 96h inconclusive (no result: Pf growth 48h, MARV entry inh, Lassa entry inh)
O=C(CC1C(=O)NCCN1CC1CCCCC1)NCc1ccc(Cl)cc1 (stereo not drawn)	Pf growth 96h inconclusive (no result: MARV entry inh, Lassa entry inh)
Cc1ccc(C(=O)NCc2nnc(SCC(=O)Nc3ccccc3)n2C)cc1	none
O=C(COC(=O)c1cc(Cl)ccc1O)Nc1cc(C(F)(F)F)ccc1N1CCOCC1	none (no result: Pf growth 48h, Shiga toxin inh, Pf growth 96h, CHX counter)
CC1CCN(C2=C(NS(=O)(=O)c3ccc(Br)cc3)C(=O)c3ccccc3C2=O)CC1	Pf growth 48h inconclusive, Shiga toxin inh 38, Pf growth 96h inconclusive, CHX counter 32 (no result: MARV entry inh, Lassa entry inh)
COc1ccc2c(c1)CCc1c(C(=O)NCc3ccco3)noc1-2	Shiga toxin inh 67, MARV entry inh inconclusive, Pf growth 96h inconclusive, Lassa entry inh inconclusive, CHX counter 34
Cc1ccnc(NC(=O)CNC(=O)c2ccc3c(c2)OCO3)c1	Shiga toxin inh 45, MARV entry inh inconclusive, CHX counter 26
CC12CCC(C(=O)N(CCCCN3CCN(c4ccccn4)CC3)C1=O)C2(C)C (stereo not drawn)	Pf growth 48h inconclusive, Pf growth 96h 9.3µM (no result: Shiga toxin inh, MARV entry inh, Lassa entry inh)
COc1ccc(C2C=C(c3ccccc3)Nc3nc(CCCO)nn32)cc1 (stereo not drawn)	Pf growth 48h inconclusive, Pf growth 96h inconclusive
COC(=O)[C@H](CC(C)C)NS(=O)(=O)N(Cc1ccccc1)[C@@H](CC(C)C)C(=O)OC	Pf growth 48h 8.3µM, Pf growth 96h inconclusive (no result: Shiga toxin inh, MARV entry inh, Lassa entry inh, CHX counter)
COc1cc(C=O)ccc1OCCOCCOc1ccc(Cl)cc1	MARV entry inh inconclusive
COCCN(Cc1nc(C2(c3ccc(C)cc3)CCCC2)no1)C(C)C	Pf growth 48h inconclusive, MARV entry inh inconclusive, Pf growth 96h 13.1µM, Lassa entry inh inconclusive
CCOC(=O)c1nc(S(C)(=O)=O)ncc1N1CCOCC1	none
O=S(=O)(c1cccs1)N1CCN(CC(O)COc2cccc(Br)c2)CC1 (stereo not drawn)	MARV entry inh inconclusive, Pf growth 96h inconclusive (no result: Pf growth 48h)
CCCC(=O)N(c1ccc(OCC)cc1)S(=O)(=O)c1ccc2c3c(cccc13)C(=O)N2C	Pf growth 48h inconclusive, MARV entry inh inconclusive, Pf growth 96h inconclusive, Lassa entry inh inconclusive
CC(C)(C)OC(=O)CN1C(=O)NC2(CCCc3ccccc32)C1=O (stereo not drawn)	Pf growth 48h inconclusive, MARV entry inh inconclusive
N=c1oc2ccc(Br)cc2cc1C(=O)NCc1ccccc1	Pf growth 96h inconclusive
COc1cc(/C=C2/C(=O)ON=C2c2ccccc2)ccc1O	none
COc1ccc(-c2noc(-c3cccnc3)n2)cc1OC	Shiga toxin inh 51.8, MARV entry inh inconclusive, CHX counter 16.9
COc1ccc(Nc2nc(-c3ccccc3)nc3ccccc23)c(OC)c1	Pf growth 48h inconclusive, MARV entry inh inconclusive, Pf growth 96h inconclusive
CC(=O)c1ccc(NC(=O)CSc2nnc(-c3ccoc3C)n2Cc2ccccc2)cc1	Shiga toxin inh 31, CHX counter 24
NC(=O)c1ccc(Oc2ccc3ccc(=O)oc3c2)c([N+](=O)[O-])c1	MARV entry inh inconclusive
CC1CCC2(CC1)NC(=O)N(CC(=O)N(Cc1ccccc1)C(C)(C)C)C2=O (stereo not drawn)	none (no result: Shiga toxin inh, CHX counter)
COc1ccc(NC(=O)COC(=O)C(CC(C)C)N2C(=O)C3CC=CCC3C2=O)cc1Cl (stereo not drawn)	none
COc1ccc(C(=O)COC(=O)c2cc(S(=O)(=O)N3CCCCC3)ccc2N2CCOCC2)c(OC)c1	Pf growth 48h 9.3µM, Pf growth 96h 9.3µM (no result: Shiga toxin inh, MARV entry inh, Lassa entry inh, CHX counter)
NNC(=O)Nc1cccc(C(F)(F)F)c1	Pf growth 96h inconclusive
Cc1ccc(S(=O)(=O)N(C)c2ccc(OC(C)C(=O)N3CCCC3)cc2)cc1C (stereo not drawn)	Pf growth 48h 11.7µM, Pf growth 96h inconclusive (no result: Shiga toxin inh, CHX counter)

Screens from PubChem BioAssay.
